# Hits are enriched below; roughly 27% of the tested compounds scored in any of these assays.
# CYP2C9 inh = inhibitors of human CYP2C9. AID 777. inhibition, % at 5 µM. 20% of 96,000 active. P11712. CYP2C9 Supersomes, luciferin-H conversion, luminescence;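 active = blocking of liver enzyme CYP2C9 beyond about 50% at 5 µM, limit read from the data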
# CYP2C9 activ = activators of human CYP2C9; AID 1024; recombinant CYP2C9, luciferin-H conversion, luminescence; hits give high values; factor 1 = untreated enzyme, 0 = blocked; P11712; activation factor at 5 µM; 1.4% of 96,000 active;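 active = activation factor of 2 or more for CYP2C9 at a 5 µM dose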;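 note: 0 = sulfaphenazole-blocked wells and 1 = vehicle-only wells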
# CYP2C19 activ = increases human CYP2C19 enzyme activity; recombinant CYP2C19, luciferin-H EGE luminescence; hits give high values; 0 = fully inhibited enzyme, 1 = untreated enzyme; P33261; activation factor at 5 µM; 96,000 tested, under 10 active;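 active = activation factor of at least 2 at 5 µM in the primary screen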;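 note: 0 = wells with 2.5 mM tranylcypromine and 1 = vehicle-only wells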
# Target sequence (P33261 whole entry, looked up): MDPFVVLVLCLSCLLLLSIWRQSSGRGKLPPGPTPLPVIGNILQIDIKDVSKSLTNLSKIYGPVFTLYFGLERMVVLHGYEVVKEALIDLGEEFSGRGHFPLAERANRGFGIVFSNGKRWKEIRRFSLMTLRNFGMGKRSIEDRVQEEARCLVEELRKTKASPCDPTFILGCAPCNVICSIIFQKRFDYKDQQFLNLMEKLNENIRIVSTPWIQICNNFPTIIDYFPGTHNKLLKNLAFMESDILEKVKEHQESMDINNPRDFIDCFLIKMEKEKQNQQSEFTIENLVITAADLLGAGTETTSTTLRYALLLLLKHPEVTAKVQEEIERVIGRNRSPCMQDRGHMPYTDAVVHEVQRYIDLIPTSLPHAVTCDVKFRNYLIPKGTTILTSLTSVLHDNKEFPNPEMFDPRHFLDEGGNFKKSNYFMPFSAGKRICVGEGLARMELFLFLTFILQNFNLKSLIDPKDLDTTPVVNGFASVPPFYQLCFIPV
# CYP2C19 inhib = inhibitors of human CYP2C19. P33261. CYP2C19 Supersomes, luciferin-H EGE luminescence, 30 min. 21% of 96,000 active. inhibition, % at 5 µM;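 active = CYP2C19 inhibition above a set limit at 5 µM in the primary screen, cut at about 50% in these data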;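 note: plate controls were negative control wells for no effect and 2.5 mM tranylcypromine positive control for full effect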
# Cav32 inh = inhibitors of human Cav3.2 T-type calcium channel; Cav3.2-expressing cells, Fluo-4 calcium fluorescence FDSS; hits give low values; 4% of 100,000 active; O95180; B-score at 10 µM;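 active = single-dose well whose peak fluorescence ratio is a statistical outlier from its plate by either plate-standardised score or position-corrected B-score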
# Starred values were filed as active, the others as inactive; x = no result shown.
SMILES,CYP2C9 inh,CYP2C9 activ,CYP2C19 activ,CYP2C19 inhib,Cav32 inh
CC(C)Oc1ccc(/C=N/NC(=O)C2CCCN2S(=O)(=O)c2ccc(Cl)cc2)cc1 (configuration not stated),38,0.6,0.6,37,-4.7*
CC1(C)NC(=O)N(CCOCCOc2ccc3ccccc3c2Br)C1=O,-4,1,0.1,88*,-0.46
C=CCNC(=O)c1onc(CSc2ccccc2)c1C(=O)NCC=C,x,x,x,x,0.27
COc1ccc(-n2c(Cc3cccn3C)nnc2SCC(=O)Nc2ccccc2OC)cc1,48,0.5,0.7,33,-2.7*
O=C(OCc1ccc(Cl)c(Cl)c1)c1ccccn1,53*,0.5,0,96*,0.0047
COc1ccccc1NC(=O)C1=C(C)Nc2nc(-c3ccccc3)nn2C1c1ccccn1 (configuration not stated),39,0.6,0.6,35,-7.6*
Cc1nc(NC(=O)c2ccccc2)sc1-c1csc(Nc2ccc(F)cc2)n1,-87,1.9,0.2,78*,0.72
CC1CCC2C(C1)c1sc(=O)[nH]c1SC2(C)C (configuration not stated),6,0.9,1,4,-2
CCN(CC)CCCN1C(=O)C(O)=C(C(=O)c2ccco2)C1c1cc(OC)ccc1OC (configuration not stated),-16,1.2,1.2,-24,x
Cc1ccc2cc(CCNC(=O)c3ccc(Br)o3)c(=O)[nH]c2c1,37,0.6,0.5,54*,x
c1ccc(CCNc2ncnc3scc(C4COc5ccccc5O4)c23)cc1 (configuration not stated),73*,0.3,0.4,57*,-3.6
Cc1cc(C)n(-c2ccc(C(=O)OCC(=O)Nc3ccc(S(=O)(=O)N4CCCCC4)cc3)cc2)n1,82*,0.2,0.3,68*,-0.98
C=C(C(=O)O)C(CCCCCC)C(=O)O (configuration not stated),x,x,x,x,0.5
Cc1cc(C)cc(NC(=O)c2snc3c(=O)[nH]cnc23)c1,2,1,0.9,11,1.3
CCn1c2ccccc2c2cc(NS(=O)(=O)c3ccc(C)cc3)ccc21,86*,0.1,0.5,54*,-0.74
CCN1C(=O)/C(=C2/SC(C)=C(C)N2CC)SC1=S,22,0.8,0.6,41,0.81
NC(=O)C(c1cccc(Cl)c1)c1ncc(C(F)(F)F)cc1Cl (configuration not stated),3,1,0.6,41,-0.15
NS(=O)(=O)c1ccc(CCNC(=O)C2CCCN(S(=O)(=O)c3cccnc3)C2)cc1 (configuration not stated),18,0.8,1,-2,-1
CCOc1ccccc1C1C(C(=O)Nc2ccccc2OC)=C(C)Nc2nnnn21 (configuration not stated),52*,0.5,0.1,88*,0.92
C=Cc1cccc(NC(=O)COc2ccccc2)c1,-5,1.1,0.1,87*,-3.8
COc1ccc(-c2oc3ccccc3c(=O)c2OC(=O)c2ccc(C)cc2)cc1,89*,0.1,0.2,84*,-3.7
COc1cc(NC(=O)C2CCCCC2)c2ncccc2c1,-111,2.1*,0.6,38,-1.4
CCCn1c(SCC(=O)Nc2c(CC)cccc2CC)nnc1C(C)C,49,0.5,0.4,58*,-0.093
O=S(=O)(c1ccc(F)cc1)N(CCO)CC(O)Cn1c2ccccc2c2ccccc21 (configuration not stated),57*,0.4,0,97*,-2.4
COc1cccc(CC(C(=O)Nc2cc(C)ccc2C)c2nn[nH]n2)c1OC (configuration not stated),-3,1,0.9,7,0.57
SMILES,CYP2C9 inh,CYP2C9 activ,CYP2C19 activ,CYP2C19 inhib,Cav32 inh
Cc1cccc(OC2(c3ccccc3)OC(=O)c3ccccc32)c1C (configuration not stated),83*,0.2,0.6,44,-2.1
CCOC(=O)N1CCN(S(=O)(=O)c2cccc3nonc23)CC1,71*,0.3,0.2,82*,-0.3
CCCCOc1ncnc2c1[nH]c1ccc(F)cc12,29,0.7,0.7,26,-1.4
O=C(NCCc1ccccc1)c1ccc(-c2ccccc2C(F)(F)F)o1,x,x,x,x,-3.1
Cc1cc(C)nc(SCSc2nc(C)cc(C)n2)n1,14,0.9,0.7,28,0.55
Fc1cc2ncn(Cc3ccccc3)c2cc1F,26,0.7,0.5,45,-1.8
O=C(O)c1ccccc1NCc1ccncc1,76*,0.2,1,1,-1.5
COc1cc(C(=O)Nc2cc(C(F)(F)F)ccc2Cl)cc(OC)c1OC,20,0.8,0.9,12,x
CC(C)(C)NC1=CC(=O)OC12CCCCC2,-4,1,1.1,-8,-0.57
NC(=O)[C@@H]1CCCNc2c(I)cc([N+](=O)[O-])cc2C(=O)N[C@@H](CCC(=O)O)C(=O)N[C@@H](CO)C(=O)N1,x,x,x,x,0.41
Cn1ccnc1SCC(=O)Nc1ccc2c(c1)COC2=O,x,x,x,x,-0.23
O=C(C1CCCCC1)N1CCCC(c2nc3c(nnn3Cc3ccccc3)c(=O)[nH]2)C1 (configuration not stated),35,0.6,0.8,20,0.2
O=C(CSc1ncnc2nc[nH]c12)NCCc1ccccc1,-3,1,0.9,6,0.61
CC(C)Oc1ccccc1C1CC(=O)Nc2cc3c(cc21)OCCO3 (configuration not stated),96*,0,0,96*,-2
COc1ccc(C2CCCN2C(=O)Nc2cccc(C(C)=O)c2)cc1OC (configuration not stated),20,0.8,0.9,10,1.2
O=C(O)CSc1nnc(C2COc3ccccc3O2)n1-c1ccccc1 (configuration not stated),15,0.9,0.8,19,1.5
CC(=O)N(Cc1ccco1)C1(C(=O)NC2CCCCC2)CCCCC1,4,1,1.1,-11,-0.2
O=C(COc1cccc2ccccc12)N1CCN(c2ccccc2)CC1,-72,1.7,0,95*,x
COC(=O)Nc1ccc2c(c1)OCO2,x,x,x,x,-0.4
O=C(NCCCn1ccnc1)C1CC2CCC1C2 (configuration not stated),74*,0.3,0,98*,0.14
Cc1cc(Cl)ccc1NC(=O)CSc1nnc(-c2ccncc2)n1Cc1ccco1,90*,0.1,0.1,86*,0.44
OC(c1cccs1)(c1cccs1)C1C[N+]2(CF)CCC1CC2 (configuration not stated),-7,1.1,0.9,5,1
CCOc1ccccc1/C=c1\sc2ncnn2c1=O,-123,2.2*,1,0,1.4
COc1ccc2[nH]c3nc(SCc4nnc(-c5ccc(C)cc5)o4)nnc3c2c1,72*,0.3,0.5,52*,0.77
COC(=O)c1ccc(NC(=O)CN(c2ccc(C)cc2)S(=O)(=O)c2c(C)nn(C)c2C)cc1,26,0.7,0.9,14,0.36
SMILES,CYP2C9 inh,CYP2C9 activ,CYP2C19 activ,CYP2C19 inhib,Cav32 inh
c1cc(-c2nnc(-c3ccncc3)o2)ccn1,12,0.9,0.3,66*,0.79
Cn1c(=O)[nH]c(=O)c2c1nc(Br)n2CC(O)c1ccccc1 (configuration not stated),-1,1,0.9,10,-0.39
CC1(C)Oc2ccc(C(=O)NC3CCCC3)cc2N(CC(=O)NC2CCCCC2)C1=O,82*,0.2,0.7,34,1
COC(=O)C(Cc1cncn1COCc1ccccc1)NC(=O)OC(C)(C)C (configuration not stated),25,0.8,0.6,36,-0.032
O=C(CN1CCCCC1)N1CCN(C(=O)CN2CCCCC2)CC1,-28,1.3,1.2,-18,1.1
Nc1cnn(C2CCCO2)c(=O)n1 (configuration not stated),x,x,x,x,1.4

# Screening results (PubChem)
